From ChEMBL document CHEMBL1961873, “Compounds: GSK PKIS; Assays: Nanosyn kinase panel” (2012) come the findings set out here.

Assay [1] has as its target Dual specificity protein kinase CLK3 (Homo sapiens) (UniProt P49761). Conditions: at 1 µM.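 Also: each value is the mean inhibition of CLK3.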
In assay [2] the target is Dual specificity tyrosine-phosphorylation-regulated kinase 1A (Homo sapiens) (UniProt Q13627). As to conditions: at 0.1 µM.
Assay [3] has the same target. As to conditions: at 1 µM.
For assay [4], the target named is Dual specificity tyrosine-phosphorylation-regulated kinase 1B (Homo sapiens) (UniProt Q9Y463). Conditions: at 0.1 µM.
The target is the same in assay [5]. Conditions: at 1 µM.
In assay [6] the target is T1, Dual specificity tyrosine-phosphorylation-regulated kinase 2 (Homo sapiens) (UniProt Q92630).
T1 sequence (whole entry): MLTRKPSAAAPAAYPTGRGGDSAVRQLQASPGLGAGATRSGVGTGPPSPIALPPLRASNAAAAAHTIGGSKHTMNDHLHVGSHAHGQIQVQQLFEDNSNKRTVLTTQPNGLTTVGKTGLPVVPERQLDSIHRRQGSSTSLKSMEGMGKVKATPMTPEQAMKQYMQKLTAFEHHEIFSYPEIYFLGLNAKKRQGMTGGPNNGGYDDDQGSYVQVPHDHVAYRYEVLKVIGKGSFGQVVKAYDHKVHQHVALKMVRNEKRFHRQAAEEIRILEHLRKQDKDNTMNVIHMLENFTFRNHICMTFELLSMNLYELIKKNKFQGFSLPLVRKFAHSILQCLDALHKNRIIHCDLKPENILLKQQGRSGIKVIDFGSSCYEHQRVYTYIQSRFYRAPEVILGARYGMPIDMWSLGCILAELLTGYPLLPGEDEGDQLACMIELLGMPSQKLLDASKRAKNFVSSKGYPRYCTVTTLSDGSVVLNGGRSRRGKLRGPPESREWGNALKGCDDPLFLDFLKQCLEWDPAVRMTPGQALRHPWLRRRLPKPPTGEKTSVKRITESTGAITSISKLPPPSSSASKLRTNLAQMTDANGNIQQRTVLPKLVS
As to conditions: at 0.1 µM.

The target of assay [7] is T1, Dual specificity tyrosine-phosphorylation-regulated kinase 2 (Homo sapiens). As to conditions: at 1 µM.
For assay [8], the target named is Glycogen synthase kinase-3 alpha (Homo sapiens) (UniProt P49840). As to conditions: at 0.1 µM.
Assay [9] has the same target. Conditions: at 1 µM.
For assay [10], the target named is Glycogen synthase kinase-3 beta (Homo sapiens) (UniProt P49841). As to conditions: at 0.1 µM.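 Also: values are mean percent inhibition of GSK3B activity, from the GSK Published Kinase Inhibitor Set (PKIS) screening dataset.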
Glycogen synthase kinase-3 beta (Homo sapiens), sequence (P49841 whole entry, looked up): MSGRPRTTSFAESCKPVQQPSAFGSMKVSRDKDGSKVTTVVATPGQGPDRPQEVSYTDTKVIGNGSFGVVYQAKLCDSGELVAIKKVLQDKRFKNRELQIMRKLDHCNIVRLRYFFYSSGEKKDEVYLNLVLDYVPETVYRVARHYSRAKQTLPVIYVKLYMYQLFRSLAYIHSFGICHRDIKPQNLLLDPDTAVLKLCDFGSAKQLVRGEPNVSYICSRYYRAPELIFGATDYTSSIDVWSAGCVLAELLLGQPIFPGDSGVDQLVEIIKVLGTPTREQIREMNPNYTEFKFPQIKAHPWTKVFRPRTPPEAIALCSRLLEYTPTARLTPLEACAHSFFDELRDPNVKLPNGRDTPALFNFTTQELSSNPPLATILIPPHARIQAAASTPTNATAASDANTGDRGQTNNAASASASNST

Dual specificity tyrosine-phosphorylation-regulated kinase 1B (Homo sapiens), sequence (Q9Y463 whole entry, looked up): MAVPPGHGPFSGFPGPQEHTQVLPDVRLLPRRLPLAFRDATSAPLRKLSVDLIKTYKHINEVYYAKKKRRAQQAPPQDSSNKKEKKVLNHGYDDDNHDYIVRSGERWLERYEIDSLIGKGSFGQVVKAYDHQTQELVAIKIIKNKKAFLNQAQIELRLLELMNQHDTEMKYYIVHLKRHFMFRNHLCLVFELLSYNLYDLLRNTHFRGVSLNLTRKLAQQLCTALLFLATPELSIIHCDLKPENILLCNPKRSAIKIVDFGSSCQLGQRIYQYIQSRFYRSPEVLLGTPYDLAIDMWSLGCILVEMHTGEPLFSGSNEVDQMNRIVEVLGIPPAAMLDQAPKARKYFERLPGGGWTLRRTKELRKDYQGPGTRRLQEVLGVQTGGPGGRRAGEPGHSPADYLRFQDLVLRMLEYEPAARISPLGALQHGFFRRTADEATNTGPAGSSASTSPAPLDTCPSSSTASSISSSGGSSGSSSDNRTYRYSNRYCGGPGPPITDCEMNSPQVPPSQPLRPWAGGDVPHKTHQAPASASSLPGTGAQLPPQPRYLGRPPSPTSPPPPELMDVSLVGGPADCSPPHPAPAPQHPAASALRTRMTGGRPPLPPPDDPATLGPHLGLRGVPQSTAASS
Dual specificity protein kinase CLK3 (Homo sapiens), sequence (P49761 whole entry, looked up): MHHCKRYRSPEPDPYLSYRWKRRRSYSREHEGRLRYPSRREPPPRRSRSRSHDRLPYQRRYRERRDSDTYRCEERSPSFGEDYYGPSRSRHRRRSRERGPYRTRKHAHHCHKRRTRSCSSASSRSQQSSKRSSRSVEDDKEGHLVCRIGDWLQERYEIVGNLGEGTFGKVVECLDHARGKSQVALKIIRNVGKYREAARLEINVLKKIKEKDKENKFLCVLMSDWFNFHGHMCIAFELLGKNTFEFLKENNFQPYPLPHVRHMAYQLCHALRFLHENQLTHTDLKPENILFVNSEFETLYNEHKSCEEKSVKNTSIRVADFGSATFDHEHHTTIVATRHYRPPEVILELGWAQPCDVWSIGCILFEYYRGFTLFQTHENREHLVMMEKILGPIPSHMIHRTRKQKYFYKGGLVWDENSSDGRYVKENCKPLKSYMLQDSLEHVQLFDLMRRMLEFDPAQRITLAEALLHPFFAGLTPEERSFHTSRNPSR
Glycogen synthase kinase-3 alpha (Homo sapiens), sequence (P49840 2-483 limits assumed): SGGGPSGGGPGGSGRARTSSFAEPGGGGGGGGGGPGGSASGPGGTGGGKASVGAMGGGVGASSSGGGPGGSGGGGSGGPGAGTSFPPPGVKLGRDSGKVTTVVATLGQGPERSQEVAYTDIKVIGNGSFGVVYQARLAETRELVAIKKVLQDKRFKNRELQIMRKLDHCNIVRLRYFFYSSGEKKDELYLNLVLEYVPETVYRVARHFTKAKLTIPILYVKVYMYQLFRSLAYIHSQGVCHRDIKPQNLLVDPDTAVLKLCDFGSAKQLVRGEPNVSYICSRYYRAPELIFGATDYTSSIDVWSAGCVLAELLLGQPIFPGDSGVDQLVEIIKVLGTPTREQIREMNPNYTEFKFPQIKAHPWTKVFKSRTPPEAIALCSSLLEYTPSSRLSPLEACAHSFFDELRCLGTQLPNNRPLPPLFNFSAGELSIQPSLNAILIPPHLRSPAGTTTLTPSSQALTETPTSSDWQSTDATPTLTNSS

Turning to `COc1cc2ncn(-c3cc(OCc4ccccc4S(C)(=O)=O)c(C#N)s3)c2cc1OC`, the inhibition in [1] is 3.74%; in assay [2] it was 6.14%; in assay [3] it was 19.3%; in assay [4] it was 2.5%; in assay [5] it was 13.9%; in assay [6] it was 2.4%. Moreover, the inhibition amounted to 4.87% in assay [7], 4.96% in assay [8], 11.3% in assay [9] and 4.26% in [10].
For `[O-][S+]1CCN(Cc2ccc(-c3ccc4ncnc(Nc5ccc(OCc6ccccc6)c(Cl)c5)c4c3)o2)CC1`, the inhibition in assay [1] is -0.64%; in assay [2], 1.81%; in assay [3] it was 2.81%; in assay [4], 0.05%; in [5], 0.51%; in assay [6], 1.29%. The inhibition in [7] is 0.17%; in assay [8], 1.1%; in assay [9], 1.03%; in [10] it was 0.33%.
In the case of `NS(=O)(=O)c1ccc(NC=C2C(=O)Nc3ccc4ncsc4c32)cc1`, the inhibition came out at 17.3% in assay [1]; 30.9% in assay [2]; 63.2% in assay [3]; 20.4% in assay [4]; 57.6% in assay [5]; 10.9% in [6]. Besides, the inhibition in assay [7] stood at 46.2%; in [8], 40.4%; in assay [9], 70.9%; in assay [10], 41.1%.
`O=S(=O)(CCOCc1ccc(-c2ccc3ncnc(Nc4ccc(OCc5cccc(F)c5)c(Cl)c4)c3c2)o1)c1ccccc1`: the inhibition in assay [1] was 0.14%; in assay [2], 1.15%; in assay [3], 1.59%; in [4], -0.1%; in assay [5], 2.9%; in assay [6], 0.96%. Moreover, the inhibition was 2.34% in assay [7], 2.99% in [8], 5.63% in assay [9] and 2.14% in assay [10].
As for `NC(=O)c1sc(-n2cnc3ccccc32)cc1OCc1ccccc1Br`, the inhibition in assay [1] was 0.92%; in assay [2] it was 2.9%; in assay [3], 4.57%; in assay [4], 0.66%; in assay [5], 2.25%; in assay [6], 3.45%. Moreover, the inhibition amounted to 5.8% in assay [7], 5.13% in assay [8], 11.9% in [9] and 4.55% in assay [10].
In the case of `CS(=O)(=O)Nc1cccc(-c2ccc3c(NC(=O)C4CC4)n[nH]c3c2)c1`, the inhibition in assay [1] is 0.41%; in assay [2], -0.85%; in assay [3], 2.54%; in assay [4], -0.36%; in assay [5], 0.44%; in [6] it was 1.73%. The inhibition was found to be 0.58% in assay [7], 2.17% in [8], 10.3% in [9] and 1.76% in [10].
Turning to `COC(=O)Nc1nc2cc(Oc3ccc(NC(=O)Nc4cccc(Br)c4)cc3)ccc2[nH]1`, the inhibition came out at 1.74% in [1]; 1.12% in assay [2]; 2.3% in [3]; 0.23% in assay [4]; 1.17% in [5]; 3.11% in assay [6]. For the same compound, the inhibition in [7] is 3.59%; in [8], 2.27%; in [9] it was 5.24%; in assay [10] it was 1.01%.
Consider `COc1cccc(-n2nc(C)c3c(N/N=C(\C)c4ccncc4)ncnc32)c1`, for which the inhibition in assay [1] is -2.35%; in assay [2], 1.02%; in assay [3], 11%; in [4] it was 1.32%; in [5], 8.31%; in assay [6] it was 0.5%. The inhibition in [7] was 4.22%; in [8], 4.39%; in [9] it was 11.6%; in assay [10], 3.08%.
In the case of `CCOc1nccc2c1nc(-c1nonc1N)n2CC`, the inhibition in [1] amounted to 2.9%; in assay [2], 1.13%; in assay [3] it was 3.41%; in assay [4], 0.32%; in assay [5] it was 2.83%; in assay [6] it was 1.54%. Further, the inhibition in [7] amounted to 2.84%; in assay [8], 3.1%; in assay [9], 10.2%; in assay [10], 3.37%.
Take `NS(=O)(=O)c1cccc(-c2cc3ccncc3cc2OCc2ccccc2)c1`: the inhibition in [1] was 3.46%; in assay [2] it was 3.42%; in [3] it was 5.5%; in assay [4] it was 0.3%; in assay [5], 2.52%; in assay [6] it was 3.59%. The inhibition worked out at 3.57% in [7], 1.97% in assay [8], 4.81% in [9] and 0.8% in assay [10].
`Cc1ccc2c(c1)/C(=N/Nc1ccc(S(N)(=O)=O)cc1)C(=O)N2`: the inhibition in assay [1] is -0.91%; in assay [2], -1.04%; in [3] it was 2.94%; in assay [4] it was -1.01%; in assay [5] it was 1.94%; in assay [6], 0.43%. Moreover, the inhibition in assay [7] was -0.62%; in assay [8], 4.1%; in [9], 31.3%; in [10], 1.9%.
In the case of `NS(=O)(=O)c1ccc(N/N=C2\C(=O)Nc3ccc(Cl)cc32)cc1`, the inhibition in assay [1] was 1.92%; in [2] it was 1.08%; in assay [3], 6.73%; in assay [4] it was 0.19%; in assay [5] it was 3.96%; in assay [6] it was 2.3%. Moreover, the inhibition in assay [7] amounted to 3.44%; in assay [8] it was 17.3%; in [9] it was 61.2%; in [10] it was 13.5%.
Consider `CN(C)c1cc2c(Nc3ccc4c(cnn4Cc4ccccc4)c3)ncnc2cn1`, for which the inhibition was 1.41% in [1]; 2.17% in [2]; 6.83% in assay [3]; 1.02% in assay [4]; 3.5% in assay [5]; 2.42% in assay [6]. Moreover, the inhibition in [7] amounted to 2.63%; in assay [8], 1.84%; in assay [9] it was 5.95%; in [10], 1.16%.
On to `COc1cccc(-n2ncc3c(N/N=C/c4ccc(S(C)(=O)=O)cc4)ncnc32)c1`, for which the inhibition was determined as 13.5% in [1]; 23.1% in [2]; 64.3% in assay [3]; 9.87% in assay [4]; 47.3% in assay [5]; 14.5% in assay [6]. For the same compound, the inhibition was 24.9% in assay [7], 72.7% in [8], 80.6% in assay [9] and 70.4% in assay [10].
On to `Nc1nccc(-c2c(-c3ccc(F)cc3)nn3cc(C(F)(F)F)ccc23)n1`, for which the inhibition is 0.23% in assay [1]; 0.54% in assay [2]; 16.4% in assay [3]; -1.44% in [4]; 0.98% in [5]; 0.12% in [6]. The inhibition is -1.97% in assay [7], -1.1% in assay [8], -0.65% in assay [9] and -1.01% in [10].
For `N#Cc1c(NC(=O)c2ccccc2F)sc2c1CCCC2`, the inhibition in [1] was -0.09%; in assay [2], -0.74%; in assay [3], 1.91%; in assay [4], 0.18%; in assay [5], 0.36%; in [6] it was -2%. Also, the inhibition in assay [7] was -2.88%; in assay [8], -0.74%; in [9], 0.03%; in [10] it was -0.5%.
In the case of `CN(C)C(=O)O[C@@H]1CN[C@@H](C#Cc2cc3ncnc(Nc4ccc(OCc5cccc(F)c5)c(Cl)c4)c3s2)C1`, the inhibition was 0.69% in assay [1]; 0.28% in assay [2]; 2.08% in assay [3]; 0.23% in assay [4]; 1.08% in [5]; -0.19% in [6]. In addition, the inhibition is -0.32% in assay [7], 1.34% in [8], 8.31% in assay [9] and 1.37% in assay [10].

Broadly, the inhibition is the relative decrease from the control value, in per cent.
